Compounds with a hit are over-represented: about 21% of the library has one in this group of screens.
ClpP mod = qHTS Assay for Activators of ClpP; AID 651965, 2013; 340,000 compounds, 1.9% hits; purified B. subtilis ClpP, FRET peptide cleavage, 20 min; ATP-dependent Clp protease proteolytic subunit (Bacillus subtilis (strain 168)), P80244; Potency, µM (highest dose often 57.5 µM), inactives show top-dose activity change, negative = active; active = well fitted falling curve with a large enough effect; inconclusive = small, poorly fitted or top-dose-only effect; inactive = no such curve, though single readings can be large or run the other way; also: potency is read from the fitted curve at half-maximal effect; the source files actives as falling curves though it sought activators and does not explain the sign; nearly all actives have a fitted effect of over 65% in size
Target sequence (P80244 whole entry, looked up): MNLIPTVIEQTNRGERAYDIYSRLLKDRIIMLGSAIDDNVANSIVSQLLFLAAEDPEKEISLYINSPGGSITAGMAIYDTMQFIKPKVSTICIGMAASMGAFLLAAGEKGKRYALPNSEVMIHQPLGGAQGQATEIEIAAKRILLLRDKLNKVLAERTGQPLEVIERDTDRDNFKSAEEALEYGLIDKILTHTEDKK
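ClpP 10 microg/mL final, pH 8 Tris/KCl buffer with BSA, glycerol, Tween-20; compound pinned in; FRET-FV substrate; RT 20 min; Ex320/Em430; ΔFRET vs ADEP 5.8 microM, DMSO, no enzyme.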
D3 ag = qHTS of D3 Dopamine Receptor Agonist: qHTS; D3R DiscoveRx beta-arrestin cells, luminescence, 90 min; max activation, %; 410,000 compounds, 0.58% hits; in the data active = max activation above about 30%; also: 0% is about no effect
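Agonist mode: compounds and dopamine controls were applied to plated cells for 90 min at 37 degrees C after an overnight attachment at 1500 cells/well. Luminescent read-out followed 30 - 60 minutes at room temperature with DiscoveRx detection reagent.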
DRD3 antagonist = qHTS of D3 Dopamine Receptor Antagonist: qHTS. D3R cells, DiscoveRx beta-arrestin luminescence, antagonist mode; stronger effect = lower value. max response, negative = inhibition, %. D(3) dopamine receptor (Homo sapiens), P35462. 360,000 compounds, 2.5% hits; in the data active = max response below about -50%; inconclusive = no clear call, values can overlap the other calls; also: % is scaled to controls: 0 for no effect and ±100 for the full control effect
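Cells expressing the human receptor were seeded at 1500 cells/well, incubated overnight at 37 degrees C in 5% CO2, then exposed to library compounds with dopamine controls for 90 minutes at 37 degrees C before luminescent detection.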
IL-1B inflam inh = qHTS for Inhibitors of Inflammasome Signaling: IL-1-beta AlphaLISA Primary Screen | THP-1 LPS/ATP IL-1B secretion, AlphaLISA, 16 h; stronger effect = lower value | activity change, % at 57.5 µM | 360,000 compounds, 4.7% hits; in the data active = activity change below about -50%; inconclusive = mostly about -30% to -49%; also: % is scaled to controls: 0 for no effect and ±100 for the full control effect
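THP-1 cells pretreated 1 hr with compounds (up to 57.5 uM final), then stimulated with LPS (250 ng/mL final) plus ATP (1.25 mM final); secreted IL-1B measured by AlphaLISA after 16 hr, decreased signal indicating inhibition.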
DT40 TDP1 no CPT = qHTS for Inhibitors of human tyrosyl-DNA phosphodiesterase 1 (TDP1): qHTS in cells in absence of CPT; DT40 Tdp1-/- hTDP1 cells, no CPT, ATP luminescence, 48 h; Potency, µM (series often up to 46.2 µM), for the others: at the top dose activity change, negative = growth inhibition, actives largely listed as inhibitors; 420,000 compounds, 15% hits; AID 686978, 2013; also: potency is read from the fitted curve at half-maximal effect; % is scaled to controls: 0 for no effect and ±100 for the full control effect; nearly all actives have a fitted effect of over 55% in size
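Growth of hTDP1-complemented DT40 Tdp1-knockout cells is measured by ATP luminescence after at least 48 hr compound exposure at 37 °C, with DMSO substituting for the 20 nM CPT used in the parallel screen.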
DT40 TDP1 CPT = qHTS for Inhibitors of human tyrosyl-DNA phosphodiesterase 1 (TDP1): qHTS in cells in presence of CPT | chicken DT40 Tdp1-/-;hTDP1 cells + 20 nM CPT, ATP luminescence, 48 h | Potency, µM (titrated, usually from 46.2 µM), inactives show top-dose activity change, negative = growth inhibition, usual class: inhibitors | 420,000 compounds, 12% hits; also: potency is read from the fitted curve at half-maximal effect; % is scaled to controls: 0 for no effect and ±100 for the full control effect; nearly all actives have a fitted effect of over 55% in size
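Chicken DT40 Tdp1-/- cells stably complemented with human TDP1 were seeded at 400 cells/well in medium containing 20 nM camptothecin, exposed to pin-transferred compounds, and grown at 37 °C for at least 48 hr. Viability was read as ATP luminescence.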
The depositor's hits bear a star; ? = inconclusive; · = no result given; [ ] = dose if it differs, or a comment. Unless noted, calls follow the shape of the dose curve; as a rule, active = well fitted inhibition curve with a large enough effect; inconclusive = small, poorly fitted or top-dose-only effect; inactive = flat fitted curve, though single readings scatter.

SMILES	ClpP mod	D3 ag	DRD3 antagonist	IL-1B inflam inh	DT40 TDP1 no CPT	DT40 TDP1 CPT
O=C1NC(Cc2ccccc2)C(=O)Nc2ccc(Br)cc21 (stereo not drawn)	-0.5%	7.9	11.4	-3.8	?	-26.2%
CN(C(=S)NC(=O)Cc1ccccc1)c1ccccc1	-0.1%	17.6	5.8	-60.5*	?	?
O=C(NCCc1ccccc1)c1ccc2c(c1)N(Cc1ccccc1Cl)C(=O)c1ccccc1S2	1.1%	6.2	·	·	?	?
O=c1c2ccc(Cl)cc2nc(-c2cccc(C(F)(F)F)c2)n1O	-2.0%	2.5	-4.9	105.3	3.66µM*	4.11µM*
CC1CCN(S(=O)(=O)c2ccc(Cl)cc2)CC1	-3.7%	11.3	18.6	-13.1	-19.4%	-3.4%
O=C(COc1ccc2c3c(c(=O)oc2c1)CCC3)N1CCN(c2ccc(F)cc2)CC1	3.4%	4.2	-6.3	64.4	-7.9%	?
Cn1nnnc1SCc1nc2scc(-c3ccccc3)c2c(=O)[nH]1	-1.0%	3.2	19.0	-3.4	-11.6%	?
COCCCNC(=O)c1c(NC(=O)c2cc(=O)c3ccccc3o2)sc2c1CCCC2	0.4%	1.4	·	·	5.17µM*	-16.7%
CCOc1ccccc1NC(=S)N1CCN(c2nc(-c3ccc(F)cc3)cs2)CC1	-0.3%	7.6	-6.1	19.6	14.6µM*	20.6µM*
COC(=O)[C@]12CCCCC=C1N(Cc1ccccc1)C(=O)[C@H](CC(=O)NCCC(C)C)C2	-0.4%	-1.7	-17.6	-4.5	?	?
CC(Sc1ncc(S(=O)(=O)c2ccc(C(C)C)cc2)c(N)n1)C(=O)Nc1ccccc1 (stereo not drawn)	-5.0%	6.7	·	·	25.9µM*	16.4µM*
O=C1NC[C@H](CCCCN2C[C@H](Cc3ccc(O)cc3)N(CCc3ccccc3)C(=O)C2=O)N(Cc2ccccc2)C1=O	1.3%	-12.9	?	-1.9	-17.3%	-6.2%
CCc1nc2ccc(C(=O)NCc3ccccc3OC)cn2c1N(C)Cc1ccc(OC)cc1	1.3%	4.5	12.6	-51.6*	20.6µM*	16.4µM*
COC(=O)/C=C/c1ccc2c(c1)S(=O)(=O)N(C1CCCC1)[C@H]2CC(=O)OC	-5.6%	·	·	·	?	0.631µM*
Cc1ccc(C(=O)Nc2nc(-c3ccc4c(c3)OCCO4)cs2)o1	-16.4%	1.2	25.8	-22.2	?	?
O=C(Nc1ccc(-n2cccn2)cc1)C1CCCCN1Cc1cccc2cccnc12 (stereo not drawn)	-2.5%	-7.5	-17.1	-50.3*	?	?
Cc1cnc(CNc2ncncc2-c2ccccc2CN(C)C)cn1	·	·	·	·	?	-28.3%
Cc1c(C(=O)Nc2nc3ccccc3[nH]2)oc2c(Cl)cccc12	·	0.4	2.1	51.2	16.4µM*	?
CCOC(=O)c1c(C)[nH]c(CCC(=O)Nc2cc(Cl)ccc2OC)c1C	0.6%	3.3	·	·	20.6µM*	18.4µM*
CCN(Cc1nc2cc(Cl)ccc2c(=O)[nH]1)C(=O)c1nn(C)c(=O)c2ccccc12	0.8%	-6.2	0.8	15.7	?	-24.3%
O=C(c1cc(-c2cccs2)nc2ccccc12)N1CCN(CCO)CC1	?	2.1	9.5	-1.2	-2.3%	4.0%
CCOC(=O)c1ccc(Oc2nc(NC(C)(C)C)nc(N(C)C)n2)cc1	-2.1%	2.4	40.3	-14.8	20.6µM*	13µM*
COc1cc2c(cc1OC)C(C)N(C(=O)c1sccc1C)CC2 (stereo not drawn)	1.4%	-0.6	0.5	?	-16.2%	?
CCN(CC)CCCN=C1N[C@@H](c2cccc(C(F)(F)F)c2)C(C(=O)OC)=C(C)N1CC	-1.2%	1.1	2.5	-25.8	-86.3%	?
Cc1cc(OCC(=O)NC2CC2)c2c(C)c(C)c(=O)oc2c1	3.6%	-1.3	-9.9	-0.6	?	-5.5%

Source: PubChem (National Center for Advancing Translational Sciences (NCATS))
